The values below come from the supplement of paper PMC7695840.

In assay [1] the test system is Staphylococcus aureus MW2 delta-mecA (mecA-). Put plainly: normalized GFP fluorescence (growth of mecA- strain) (fraction of control range); higher = more growth of mecA- strain. To be noted: compound concentration: 150 uM; cefoxitin: subinhibitory; fluorescent label: GFP. A digest of the protocol:
(§1)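 In 1536-well plates holding 150 μM compound (1.5% DMSO), a 1:1 mix of pre-induced S. aureus MW2 cells was added at 5 µL/well, in one replicate. One strain carried the gene and DsRed, the other lacked the gene and carried GFP, and the LB held a subinhibitory antibiotic dose chosen daily. Plates stood unshaken for 20 h at 37 °C, 90% humidity, before DsRed (540/590) and GFP (485/520) readings, which were scaled per plate to single-strain control medians, with plates high in untreated ratio and rows above DsRed/GFP 10 dropped.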

The subject of assay [2] is Staphylococcus aureus MW2 (mecA+). Put plainly: normalized DsRed fluorescence (growth of mecA+ strain) (fraction of control range); higher = more growth of mecA+ strain. To be noted: compound concentration: 150 uM; cefoxitin: subinhibitory; fluorescent label: DsRed. A digest of the protocol: as §1

Take `CCN(CC)C(=O)c1ccc(O)c(OC)c1`: the “normalized GFP fluorescence” value in assay [1] was determined as 0.00273. The “normalized DsRed fluorescence” value in assay [2] is 0.0959.
On to `CCC(C)CCCCC(=O)NC(CCN)C(=O)NC(C(=O)NC(CCN)C(=O)NC1CCNC(=O)C(C(C)O)NC(=O)C(CCN)NC(=O)C(CCN)NC(=O)C(CC(C)C)NC(=O)C(Cc2ccccc2)NC(=O)C(CCN)NC1=O)C(C)O` (stereo not drawn), for which the “normalized GFP fluorescence” value in assay [1] was 0.159. Moreover, the “normalized DsRed fluorescence” value in assay [2] was found to be 1.05.
In the same order, the values of `C[C@]12CCC3=C4CCC(=O)C=C4CC[C@H]3[C@@H]1CC[C@@]2(O)CC#N` [Dienogest] are 0.271 and 0.746.
In the same order, the values of `CCN[C@@H]1C[C@H](N)[C@@H](O[C@H]2OC(CN)=CC[C@H]2N)[C@H](O)[C@H]1O[C@H]1OC[C@](C)(O)[C@H](NC)[C@H]1O` are 0.695 and 0.952.
In the same order, the values of `CC(C)c1nc(N(C)S(C)(=O)=O)nc(-c2ccc(F)cc2)c1/C=C/[C@@H](O)C[C@@H](O)CC(=O)O` are 0.207 and 0.514.
Regarding `Cn1cnc([N+](=O)[O-])c1Sc1ncnc2[nH]cnc12`, in assay [1], the “normalized GFP fluorescence” value was found to be 0.269. Besides, the “normalized DsRed fluorescence” value in assay [2] came to 1.03.
In the same order, the values of `C#Cc1cccc(Nc2ncnc3cc4c(cc23)OCCOCCOCCO4)c1` [Icotinib] are 0.488 and 0.429.
In the same order, the values of `NC(=O)c1ncn([C@@H]2O[C@H](CO)[C@@H](O)[C@H]2O)c1N` [AICAR (Acadesine)] are 0.547 and 0.71.
The like results for `C/C=C/c1ccc(OC)cc1` were, in that order, 0.443 and 0.71.
As for `Cc1ccc(C(=O)c2ccc(CC(=O)O)n2C)cc1`, the “normalized GFP fluorescence” value in assay [1] came to 0.421. Besides, the “normalized DsRed fluorescence” value in assay [2] turned out to be 0.279.
In the same order, the values of `C[C@@H]1O[C@@H](OC[C@H]2O[C@@H](Oc3c(-c4ccc(OCCO)c(OCCO)c4)oc4cc(OCCO)cc(O)c4c3=O)[C@H](O)[C@@H](O)[C@@H]2O)[C@H](O)[C@H](O)[C@H]1O` [Troxerutin] are 0.934 and 0.471.
For `O=P(O)(O)C(O)(Cn1ccnc1)P(=O)(O)O` [Zoledronic Acid (Zoledronate)], the “normalized GFP fluorescence” value in assay [1] was determined as 0.313. The “normalized DsRed fluorescence” value in assay [2] came out at 0.685.
In the same order, the values of `CC(CCc1ccccc1)NCC(O)c1ccc(O)c(C(N)=O)c1` (stereo not drawn) are 0.745 and 0.7.
The like results for `NC(=O)OCC(COC(N)=O)c1ccccc1` [Felbamate] were, in that order, 0.382 and 0.864.
The like results for `CN(CCOc1ccc(CC2SC(=O)NC2=O)cc1)c1ccccn1` (stereo not drawn) were, in that order, 0.341 and 0.876.
Turning to `Nc1nc2[nH]cc(CCc3ccc(C(=O)N[C@@H](CCC(=O)O)C(=O)O)cc3)c2c(=O)[nH]1`, in assay [1], the “normalized GFP fluorescence” value is 0.937. Also, the “normalized DsRed fluorescence” value in assay [2] is 0.63.
As for `CCCCCCCCCCC[C@@H](C[C@@H]1OC(=O)[C@H]1CCCCCC)OC(=O)[C@H](CC(C)C)NC=O`, in assay [1], the “normalized GFP fluorescence” value is 0.94. In assay [2], the “normalized DsRed fluorescence” value was determined as 0.482.
For the molecule `CCN(CC)C(=O)c1cccnc1`, the “normalized GFP fluorescence” value in assay [1] was determined as 0.263. Moreover, the “normalized DsRed fluorescence” value in assay [2] was found to be 0.829.
In the same order, the values of `O=C(Nc1c(Cl)cncc1Cl)c1ccc(OC(F)F)c(OCC2CC2)c1` [Roflumilast (Daxas)] are 0.368 and 0.773.
The like results for `CC1(C)[C@@H](O[C@H]2O[C@H](C(=O)O)[C@@H](O)[C@H](O)[C@H]2O[C@@H]2O[C@H](C(=O)O)[C@@H](O)[C@H](O)[C@H]2O)CC[C@]2(C)[C@H]3C(=O)C=C4[C@@H]5C[C@@](C)(C(=O)O)CC[C@]5(C)CC[C@@]4(C)[C@]3(C)CC[C@@H]12` [Glycyrrhizic acid] were, in that order, 0.122 and 1.7.
In the same order, the values of `CN1C(=O)OC(C)(C)C1=O` are 0.0459 and 1.31.
Take `CC(C)NCC(O)COc1cccc2ccccc12` (stereo not drawn): in assay [1], the “normalized GFP fluorescence” value was 0.142. In addition, the “normalized DsRed fluorescence” value in assay [2] stood at 1.24.
In the same order, the values of `COc1cc2c(cc1OC)C(=O)C(CC1CCN(Cc3ccccc3)CC1)C2` (stereo not drawn) are 0.341 and 0.564.
In the same order, the values of `O=C(O)CCCCCCCC(=O)O` are 0.422 and 0.443.
In the same order, the values of `CC(=O)NCCCS(=O)(=O)O` are 0.628 and 0.742.
Regarding `Cc1ccccc1C(=O)Nc1ccc(C(=O)N2CCCC(O)c3cc(Cl)ccc32)c(C)c1` (stereo not drawn), in assay [1], the “normalized GFP fluorescence” value stood at 0.188. For the same molecule, the “normalized DsRed fluorescence” value in assay [2] worked out at 0.541.
In the same order, the values of `CN1CCC(=C2c3ccccc3C=Cc3ccccc32)CC1` are 0.0037 and 1.31.
The like results for `COC(=O)[C@@H]1[C@H]2C[C@H]3c4[nH]c5ccccc5c4CCN3C[C@@H]2CC[C@@H]1O` were, in that order, 0.259 and 0.809.
In the same order, the values of `Cc1cn([C@H]2C[C@H](N=[N+]=[N-])[C@@H](CO)O2)c(=O)[nH]c1=O` are 0.317 and 0.887.
`CC(=O)S[C@@H]1CC2=CC(=O)CC[C@]2(C)[C@H]2CC[C@@]3(C)[C@@H](CC[C@@]34CCC(=O)O4)[C@H]12`: the “normalized GFP fluorescence” value in assay [1] came to 0.734. For the same molecule, the “normalized DsRed fluorescence” value in assay [2] amounted to 0.584.
As for `NC(=O)c1ncn([C@@H]2O[C@H](CO)[C@@H](O)[C@H]2O)c1N` [Acadesine], in assay [1], the “normalized GFP fluorescence” value was determined as 0.499. Also, the “normalized DsRed fluorescence” value in assay [2] was 0.776.
In the same order, the values of `C[C@@H]1C[C@H]2[C@@H]3CCC4=CC(=O)C=C[C@]4(C)[C@@]3(F)[C@@H](O)C[C@]2(C)[C@@]1(O)C(=O)CO` are 0.309 and 0.687.
In the same order, the values of `CCC1=C[C@@H]2CN(C1)Cc1c([nH]c3ccccc13)[C@@](C(=O)OC)(c1cc3c(cc1OC)N(C)[C@H]1[C@@](O)(C(=O)OC)[C@H](OC(C)=O)[C@]4(CC)C=CCN5CC[C@]31[C@@H]54)C2` [Vinorelbine (Navelbine)] are 0.108 and 0.921.
The like results for `CCOC(=O)n1ccn(C)c1=S` [Carbimazole] were, in that order, 0.708 and 0.813.
In the case of `CC/C(=C(/CC)c1ccc(O)cc1)c1ccc(O)cc1`, the “normalized GFP fluorescence” value in assay [1] was 0.0115. Also, in assay [2], the “normalized DsRed fluorescence” value was 0.065.
Take `O=C1c2c(O)ccc(O)c2C(=O)c2c(NCCNCCO)ccc(NCCNCCO)c21`: the “normalized GFP fluorescence” value in assay [1] came to 0.184. Also, the “normalized DsRed fluorescence” value in assay [2] was 1.12.
In the same order, the values of `C[N+]1(C)[C@@H]2C[C@@H](OC(=O)C(O)(c3cccs3)c3cccs3)C[C@H]1[C@@H]1O[C@@H]12` [Tiotropium Bromide hydrate] are 0.394 and 0.674.
For `Cn1nnc2c(C(N)=O)ncn2c1=O` [Temozolomide], the “normalized GFP fluorescence” value in assay [1] came to 0.456. For the same molecule, the “normalized DsRed fluorescence” value in assay [2] turned out to be 1.11.
In the same order, the values of `CNCCc1ccccn1` are 0.393 and 0.969.
